Out of some 360,000 compounds screened, about 4,200 (1.2%) were called active. This excerpt belongs to a sample that is enriched for actives. Unmarked numbers belong to inactive results.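 The calls were made as follows: active = mean replicate inhibition at least 60% with every replicate also reaching 60%; inconclusive = only one of the two criteria is met; inactive = mean below 60% and not all replicates reaching 60%.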
Assay: PAX8 transcriptional activity inhibition in RMG-I – RMG-I cells, luciferase, single concentration, primary screen (AID 652154);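 also: luciferase light reporting Pax8 driven TPO promoter activity; plate controls were median of neutral control wells for no effect and mitoxantrone controls for full effect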
Conditions: RMG-I TPO-luciferase reporter, SteadyGlo, 24 h; at 12.6 µM; active compounds read high

| Structure (SMILES) | inhibition |
| --- | --- |
| O=C(CN1CCOCC1)N1CCCCN2[C@H](C1)[C@H](c1ccc(-c3ccccc3F)cc1)[C@@H]2CO | 0.84% |
| COc1ccc(CN2C(=O)C(CC(=O)NCCCCc3ccccc3)CC(C(=O)N3CCOCC3)=C2C)cc1 (centres undefined) | 91.4% (active) |
| Cc1nn(CC(=O)Nc2ccc(N(C)C)cc2)c(C)c1[N+](=O)[O-] | 13.9% |
| O=C(Nc1cc(Cl)cc(Cl)c1)N[C@@H]1CC[C@H](CCNS(=O)(=O)c2cccc(F)c2)O[C@H]1CO | 13.6% |
| C[C@H](CO)N1C[C@H](C)[C@@H](CN(C)Cc2ccccn2)Oc2ncc(-c3cccc(F)c3)cc2C1=O | -0.625% |
| O=C(c1ccc(F)cc1)N1CC(=O)N2[C@@H](CO)[C@@H](c3ccc(C#Cc4ccc(F)cc4)cc3)[C@@H]2C1 | 87.7% (active) |
| CC1CCN(c2nc3c(c(=O)[nH]c(=O)n3C)n2CCCc2ccccc2)CC1 | -19.2% |
| O=C(CN1C(=O)c2ccccc2S1(=O)=O)N1CCc2ccccc21 | 90.5% (active) |
| NC1=CC(=O)C(=O)c2cccnc21 | 117% (active) |
| O=C(Nc1ccccc1F)N1[C@H](CO)[C@H]2c3ccccc3NC[C@H]21 | -4.34% |
| Cn1c(CCN2CCCC2)nc2cc(NS(=O)(=O)c3ccccc3)ccc21 | 119% (active) |
| C[C@H](CO)N1C[C@H](C)[C@@H](CN(C)Cc2ccc(Cl)c(Cl)c2)Oc2ccc(NC(=O)Nc3ccc(C(F)(F)F)cc3)cc2CC1=O | 99.1% (active) |
| O=C(C[C@@H]1CC[C@@H]2[C@H](COC[C@@H](O)CN2Cc2cc(F)cc(F)c2)O1)NCc1cccc(F)c1 | 16% |
| C[C@@H]1ON(C)[C@H]2C[C@H]3c4cc(N5CCOCC5)ccc4CCN3C[C@@H]12 | -4.88% |
| C[C@@H]1CCCCO[C@@H](CN(C)Cc2ccccc2)[C@H](C)CN([C@H](C)CO)C(=O)c2cc(NS(=O)(=O)c3cccs3)ccc2O1 | 6.46% |
| Cc1ccc(S(=O)(=O)N(C)C[C@H]2OCCCC[C@H](C)Oc3ccc(N(C)C)cc3C(=O)N([C@H](C)CO)C[C@@H]2C)cc1 | 32% |
| C[C@@H](O)C#Cc1ccc([C@@H]2[C@H]3CN(S(=O)(=O)c4ccccc4)CCCCN3[C@H]2CO)cc1 | -13.8% |
| COc1cccc(-c2cnc3c(c2)C(=O)N([C@H](C)CO)C[C@H](C)[C@@H](CN(C)Cc2ccc(C(=O)O)cc2)O3)c1 | 9.85% |
| C[C@@H]1CCCCO[C@@H](CN(C)C(=O)CCC(F)(F)F)[C@@H](C)CN([C@H](C)CO)C(=O)c2cc(NC(=O)Nc3ccccc3)ccc2O1 | -44.3% |
| C[C@H](CO)N1C[C@H](C)[C@@H](CN(C)Cc2cncnc2)Oc2cc(-c3ccccc3)ccc2S1(=O)=O | 1.94% |

| Structure (SMILES) | inhibition |
| --- | --- |
| O=S(=O)(c1ccc(F)cc1)N1CCCCN2[C@H](C1)[C@H](c1ccc(C3=CCCCC3)cc1)[C@@H]2CO | 16.3% |
| COc1ccccc1-c1ccc2c(c1)O[C@H](CN(C)C(=O)c1cccnc1)[C@@H](C)CN([C@H](C)CO)S2(=O)=O | 15% |
| CO[C@H]1O[C@H](CO)[C@@H](OC(=O)Nc2ccccc2-c2ccccc2)[C@H](OC(=O)Nc2ccccc2)[C@H]1OC(=O)Nc1ccccc1 | 80% (active) |
| CSc1ccc(-c2c(C#N)c(N)nc3c2c(C)nn3-c2ccccc2)cc1 | 66.4% (active) |
| C/C=C/c1ccc(C2[C@H]3CNC[C@@H]2N3C(=O)Nc2cc(F)ccc2F)cc1 (some centres undefined) | -0.3% |
| Cc1noc(C)c1NC(=O)N(C)C[C@H]1OCCCC[C@H](C)Oc2ccc(NC(=O)Nc3ccccc3)cc2C(=O)N([C@H](C)CO)C[C@@H]1C | 8.48% |
| C[C@@H]1CCCCO[C@@H](CN(C)C(=O)C2CCCCC2)[C@H](C)CN([C@H](C)CO)C(=O)c2cc(NC(=O)Cc3ccccc3)ccc2O1 | -7.3% |
| O=C(Cn1cnc2ccccc2c1=O)NNC(=O)c1ccccc1F | 0.953% |
| CNC(=O)C[C@H]1CC[C@@H]2[C@@H](COc3ccc(NC(=O)c4ccc(F)c(F)c4)cc3C(=O)N2C)O1 | -18.3% |
| C/C=C/c1ccc([C@@H]2[C@@H](CO)N(C(C)=O)[C@H]2CN(C)C(=O)CN(C)C)cc1 | 0.935% |
| O=C(C1CCCCC1)N1CC2(C1)[C@H](c1ccccc1)[C@@H](CO)N2CCC(F)(F)F | -17.1% |
| O=C(C[C@@H]1CC[C@@H]2[C@H](COC[C@H](O)CN2Cc2cccc(C(F)(F)F)c2)O1)NCc1ccc(F)cc1 | 19.6% |
| C[C@@H]1CN([C@H](C)CO)C(=O)Cc2cc(NC(=O)CCCN(C)C)ccc2O[C@@H]1CN(C)Cc1ccc(Oc2ccccc2)cc1 | -19.4% |
| O=C(c1ccncc1)N1C[C@@H]2[C@H](c3ccccc31)[C@H](CO)N2C(=O)c1ccncc1 | -12.9% |
| CN1CCN(C(=O)C[C@H]2C[C@@H]3c4cc(NS(=O)(=O)c5ccc(F)cc5)ccc4O[C@@H]3[C@@H](CO)O2)CC1 | -4.63% |
| C[C@H](CO)N1C[C@H](C)[C@H](CN(C)C(=O)Nc2ccc3c(c2)OCO3)Oc2ccc(NS(=O)(=O)c3ccc(Cl)cc3)cc2CC1=O | -20.9% |
| COCC(=O)Nc1ccc2c(c1)C(=O)N(C)C[C@@H](OC)[C@H](C)CN(C(=O)c1cccnc1)[C@H](C)CO2 | -16.5% |
| O=C(NCCc1ccccc1)c1cccc(NC(=O)c2ccccc2)c1 | -77.4% |
| C=C1C(=O)OC2C1CCC(C)=CCCC1(C)OC21 (centres undefined) | 108% (active) |
| CN(C[C@@H]1[C@H](c2ccccc2)[C@@H](CO)N1Cc1ccccn1)S(C)(=O)=O | -9.74% |

| Structure (SMILES) | inhibition |
| --- | --- |
| COc1ccc(S(=O)(=O)N2CCCCN3[C@H](CO)[C@H](c4ccc(C5=CCCCC5)cc4)[C@@H]3C2)cc1 | 69.6% (active) |
| C[C@@H]1CN([C@@H](C)CO)S(=O)(=O)c2ccc(C3=CCCCC3)cc2O[C@@H]1CN(C)Cc1cccc(C(=O)O)c1 | -22.5% |
| COc1ccc(CNC(=O)CCCn2nc(C)c([N+](=O)[O-])c2C)cc1 | 2.46% |
| CO[C@H]1CN(C)C(=O)c2ccc(NC(=O)C3CC3)cc2OC[C@@H](C)N(C(=O)CN2CCOCC2)C[C@H]1C | 8.74% |
| O=c1cc(O)c(-c2cccc(C(F)(F)F)c2)c(Cl)[nH]1 | 4.02% |
| CCCNC(=O)c1c(Cl)cnn1-c1ccc(C)cc1 | -169% |
| CC(C)NC(=O)Nc1ccc2c(c1)C(=O)N([C@@H](C)CO)C[C@@H](C)[C@H](CN(C)C(=O)Cc1ccccc1)OCCCC[C@H](C)O2 | 4.73% |
| Cc1ccc(/C=N/NC(=O)CSc2nc3ccccc3o2)cc1 | -83% |
| COc1ccnc(Oc2ccccc2)n1 | -3.33% |
| CC[n+]1cc(C)ccc1/C=C/c1ccc(N(C)C)cc1 | 86.7% (active) |
| Cc1noc(C)c1S(=O)(=O)N(C)C[C@@H]1OCCCC[C@@H](C)Oc2ccc(NC(=O)Nc3ccccc3)cc2C(=O)N([C@H](C)CO)C[C@@H]1C | 4.8% |
| C[C@H](CO)N1C[C@H](C)[C@H](CN(C)C(=O)CCC(F)(F)F)OCCCC[C@H](C)Oc2ccc(NS(C)(=O)=O)cc2C1=O | -0.897% |
| C[C@@H](O)C#Cc1ccc2c(c1)O[C@@H](CN(C)C)[C@@H](C)CN([C@@H](C)CO)S2(=O)=O | -0.827% |
| Cc1cccc(C)c1NC(=O)CCS(=O)(=O)c1cccc2nsnc12 | 15.3% |
| C[C@H](CO)N1C[C@H](C)[C@H](CN(C)C(=O)Nc2ccc(F)cc2)Oc2ncc(-c3cc4ccccc4o3)cc2C1=O | 23.1% |
| COc1ccc(NC(=O)N(C)C[C@H]2Oc3ccc(N(C)C)cc3C(=O)N([C@@H](C)CO)C[C@H]2C)cc1 | -20.3% |
| O=C(C1CCC1)N1CCCCN2[C@H](CO)[C@H](c3ccc(-c4cccc(F)c4)cc3)[C@H]2C1 | 84.3% (active) |
| O=C(Nc1ccccc1F)N1CC(=O)N2[C@@H](CO)[C@H](c3ccc(C#CC4CCCC4)cc3)[C@@H]2C1 | 11.2% |
| CN1CCCCC(NC(=O)C(C)(C)C)C1=O (centres undefined) | 8.76% |

Reference: PubChem BioAssay AID652154 (Broad Institute, 2013)
